In PubChem BioAssay (EPA / NIEHS):
Activity calls are given as the source filed them. Rule for the calls: active = hit-call score of the fitted dose curve at least 0.9, where 1 is the maximum; inactive = score below 0.9.

Key:
[1] = read-out: TIMP metallopeptidase inhibitor 1 (TIMP1), TIMP1 (gene 7076); test: BSK_hDFCGF_TIMP1: BioMAP Diversity Plus: hDFCGF Assay for TIMP metallopeptidase inhibitor 1 (TIMP1) Biomarker Activity (AID 2283062); conditions: primary human foreskin fibroblasts; actives raise or lower the signal
How it was run: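 TIMP-1 measured by ELISA 24 h after chemical dosing of primary human skin fibroblasts, with gain or loss fitted relative to DMSO. Parallel SRB staining (560 nm) monitored overt cytotoxicity.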

[2] = read-out: Monokine induced gamma interferon (MIG), CXCL9 (gene 4283); test: BSK_hDFCGF_MIG: BioMAP Diversity Plus: hDFCGF Assay for Monokine induced gamma interferon (MIG) Biomarker Activity (AID 2283063); conditions: primary human foreskin fibroblasts; actives raise or lower the signal
How it was run: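 Human primary foreskin fibroblasts in the hDFCGF system, exposed to test chemical for 24 h; MIG measured by ELISA. Bidirectional curve fitting against DMSO negative control as activity baseline.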

[3] = read-out: Matrix Metallopeptidase 1 (MMP1), MMP1 (gene 4312); test: BSK_hDFCGF_MMP1: BioMAP Diversity Plus: hDFCGF Assay for Matrix Metallopeptidase 1 (MMP1) Biomarker Activity (AID 2283064); conditions: primary human foreskin fibroblasts; actives raise or lower the signal
How it was run: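 ELISA read-out of MMP1 from human foreskin fibroblasts (primary skin cells), 24 h post-dose. Gain or loss of signal was fitted bidirectionally versus DMSO negative control; cytotoxicity was checked by SRB in parallel cultures.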

[4] = read-out: Vascular cell adhesion molecule 1 (VCAM1), VCAM1 (gene 7412); test: BSK_hDFCGF_VCAM1: BioMAP Diversity Plus: hDFCGF Assay for Vascular cell adhesion molecule 1 (VCAM1) Biomarker Activity (AID 2283065); conditions: primary human foreskin fibroblasts; actives raise or lower the signal
How it was run: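 ELISA readout of VCAM-1 on human dermal fibroblast primary cultures, 24 h after chemical exposure. Gain or loss of signal fitted in both directions against DMSO baseline.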

[5] = read-out: Intercellular Adhesion Molecule 1 (ICAM1), ICAM1 (gene 3383); test: BSK_KF3CT_ICAM1: BioMAP Diversity Plus: KF3CT Assay for Intercellular Adhesion Molecule 1 (ICAM1) Biomarker Activity (AID 2283067); conditions: primary human keratinocytes with fibroblasts; actives raise or lower the signal
How it was run: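 Cell-surface ICAM-1 was measured by ELISA 24 h after dosing primary human skin keratinocytes co-cultured with fibroblasts. Parallel SRB staining tracked overt cytotoxicity. Gain or loss of signal was fitted relative to DMSO.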

[6] = read-out: Interferon-gamma inducible Protein 10 (IP10), CXCL10 (gene 3627); test: BSK_KF3CT_IP10: BioMAP Diversity Plus: KF3CT Assay for Interferon-gamma inducible Protein 10 (IP10) Biomarker Activity (AID 2283068); conditions: primary human keratinocytes with fibroblasts; actives raise or lower the signal
How it was run: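 KF3CT co-culture (keratinocytes + foreskin fibroblasts), 24 h compound, IP-10 by ELISA; bidirectional fit vs DMSO baseline.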

[7] = BSK_KF3CT_SRB: Viability Assessment in the BioMAP Diversity Plus: KF3CT Assay (AID 2283069); conditions: primary human keratinocytes with fibroblasts;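 note: total protein by sulforhodamine B staining as a cytotoxicity measure; read 24 h after compound addition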
How it was run: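 SRB read-out at 560 nm (0.1% stain, TCA-fixed cells) gauges overt cytotoxicity in a human skin keratinocyte–fibroblast co-culture 24 h post-dosing. Signal change was fitted bidirectionally relative to DMSO control.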

[8] = read-out: Interleukin-1 alpha (IL1a), IL1A (gene 3552); test: BSK_KF3CT_IL1a: BioMAP Diversity Plus: KF3CT Assay for Interleukin-1 alpha (IL1a) Biomarker Activity (AID 2283070); conditions: primary human keratinocytes with fibroblasts; actives raise or lower the signal
How it was run: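 Primary skin co-culture (keratinocytes, foreskin fibroblasts), 24 h exposure; ELISA for IL-1a; bidirectional curve fit vs DMSO.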

[9] = read-out: TIMP metallopeptidase inhibitor 2 (TIMP2), TIMP2 (gene 7077); test: BSK_KF3CT_TIMP2: BioMAP Diversity Plus: KF3CT Assay for TIMP metallopeptidase inhibitor 2 (TIMP2) Biomarker Activity (AID 2283071); conditions: primary human keratinocytes with fibroblasts; actives raise or lower the signal
How it was run: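 Measurements come from ELISA detection of TIMP-2 at 24 hours in a dosed human keratinocyte and foreskin fibroblast co-culture. DMSO serves as negative control and baseline.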

[10] = read-out: Transforming growth factor beta 1 (TGFb1), TGFB1 (gene 7040); test: BSK_KF3CT_TGFb1: BioMAP Diversity Plus: KF3CT Assay for Transforming growth factor beta 1 (TGFb1) Biomarker Activity (AID 2283072); conditions: primary human keratinocytes with fibroblasts; actives raise or lower the signal
How it was run: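 TGF-b1 ELISA on a 24 h dosed co-culture of human keratinocytes and foreskin fibroblasts; cytotoxicity tracked in parallel cultures by SRB staining.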

[11] = read-out: C-C motif chemokine 2 (Homo sapiens) (UniProt P13500); test: BSK_KF3CT_MCP1: BioMAP Diversity Plus: KF3CT Assay for Monocyte Chemoattractant Protein 1 (MCP1/CCL2) Biomarker Activity (AID 2283073); conditions: primary human keratinocytes with fibroblasts; actives raise or lower the signal
How it was run: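 ELISA read-out of MCP-1, 24 h post-dose, in primary human skin keratinocytes co-cultured with fibroblasts. Parallel SRB staining monitors cytotoxicity; changes fitted both directions relative to DMSO.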

[12] = read-out: Matrix Metallopeptidase 9 (MMP9), MMP9 (gene 4318); test: BSK_KF3CT_MMP9: BioMAP Diversity Plus: KF3CT Assay for Matrix Metallopeptidase 9 (MMP9) Biomarker Activity (AID 2283074); conditions: primary human keratinocytes with fibroblasts; actives raise or lower the signal
How it was run: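 ELISA read-out of MMP-9 at 24 h post-dosing in a co-culture of human skin keratinocytes and foreskin fibroblasts. Gain or loss of signal was fitted in both directions against DMSO.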

[13] = read-out: urokinase plasminogen activator (uPA), PLAU (gene 5328); test: BSK_KF3CT_uPA: BioMAP Diversity Plus: KF3CT Assay for urokinase plasminogen activator (uPA) Biomarker Activity (AID 2283075); conditions: primary human keratinocytes with fibroblasts; actives raise or lower the signal
How it was run: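 Skin co-culture (keratinocytes + foreskin fibroblasts), human primary; 24 h post-dose; uPA by ELISA; gain/loss fit vs DMSO baseline.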

CD40, CD40 (gene 958) = test: BSK_LPS_CD40: BioMAP Diversity Plus: LPS Assay for CD40 Biomarker Activity (AID 2283076); conditions: primary human HUVEC with PBMC; actives raise or lower the signal
How it was run: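 In the LPS system of human endothelial cells with peripheral blood mononuclear cells, CD40 levels were read by ELISA 24 h post-treatment. Signal changes in either direction were fitted against the DMSO baseline, with parallel SRB protein staining.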

[14] = read-out: E-selectin (Homo sapiens) (UniProt P16581); test: BSK_LPS_Eselectin: BioMAP Diversity Plus: LPS Assay for Eselectin Biomarker Activity (AID 2283077); conditions: primary human HUVEC with PBMC; actives raise or lower the signal
How it was run: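 E-selectin ELISA on LPS-stimulated endothelial cell/PBMC co-cultures, read 24 h post-treatment; gains and losses fitted against DMSO. Parallel SRB staining (0.1% SRB after 10% TCA fixation, 560 nm) flags overt cytotoxicity.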

[15] = read-out: Interleukin-8 (IL8), CXCL8 (gene 3576); test: BSK_LPS_IL8: BioMAP Diversity Plus: LPS Assay for Interleukin-8 (IL8) Biomarker Activity (AID 2283078); conditions: primary human HUVEC with PBMC; actives raise or lower the signal
How it was run: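 ELISA read-out of IL-8 after 24 h chemical treatment of LPS-activated endothelial/PBMC human primary co-cultures. Changes either up or down relative to DMSO; overt cytotoxicity checked by sulforhodamine B staining in parallel wells.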

[16] = BSK_LPS_SRB: Viability Assessment in the BioMAP Diversity Plus: LPS Assay (AID 2283079); conditions: primary human HUVEC with PBMC;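 note: total protein by sulforhodamine B absorbance as a cytotoxicity measure; measured one day after compound addition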
How it was run: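 SRB viability endpoint: cells fixed with 10% TCA, stained with 0.1% SRB, read at 560 nm, 24 h post-dose. HUVEC/PBMC co-culture; signal change in either direction scored relative to DMSO.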

[17] = read-out: Interleukin-1 alpha (IL1a), IL1A (gene 3552); test: BSK_LPS_IL1a: BioMAP Diversity Plus: LPS Assay for Interleukin-1 alpha (IL1a) Biomarker Activity (AID 2283080); conditions: primary human HUVEC with PBMC; actives raise or lower the signal
How it was run: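 Readout is IL-1a level by ELISA, 24 h post-dose, fitted as gain or loss relative to DMSO. System: LPS-activated human primary co-culture of vascular endothelium and peripheral blood mononuclear cells, with parallel SRB total-protein cytotoxicity.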

[18] = read-out: Monocyte Chemoattractant Protein-1 (MCP1), CCL2 (gene 6347); test: BSK_LPS_MCP1: BioMAP Diversity Plus: LPS Assay for Monocyte Chemoattractant Protein-1 (MCP1) Biomarker Activity (AID 2283081); conditions: primary human HUVEC with PBMC; actives raise or lower the signal
How it was run: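 Secreted MCP-1 read by ELISA at 24 h post-dosing in an LPS-activated co-culture of endothelial cells with peripheral blood mononuclear cells. Fits run in both directions, DMSO as baseline; parallel SRB staining tracks overt cytotoxicity.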

[19] = read-out: Plasminogen activator inhibitor-1 (PAI1), SERPINE1 (gene 5054); test: BSK_hDFCGF_PAI1: BioMAP Diversity Plus: hDFCGF Assay for Plasminogen activator inhibitor-1 (PAI1) Biomarker Activity (AID 2283066); conditions: primary human foreskin fibroblasts; actives raise or lower the signal
How it was run: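 Human skin fibroblast cultures receive chemical for 24 h before PAI-1 is measured by ELISA; signal changes are fitted bidirectionally against DMSO-treated wells.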

Measured: AC50

E-selectin (Homo sapiens), sequence (P16581 whole entry, looked up): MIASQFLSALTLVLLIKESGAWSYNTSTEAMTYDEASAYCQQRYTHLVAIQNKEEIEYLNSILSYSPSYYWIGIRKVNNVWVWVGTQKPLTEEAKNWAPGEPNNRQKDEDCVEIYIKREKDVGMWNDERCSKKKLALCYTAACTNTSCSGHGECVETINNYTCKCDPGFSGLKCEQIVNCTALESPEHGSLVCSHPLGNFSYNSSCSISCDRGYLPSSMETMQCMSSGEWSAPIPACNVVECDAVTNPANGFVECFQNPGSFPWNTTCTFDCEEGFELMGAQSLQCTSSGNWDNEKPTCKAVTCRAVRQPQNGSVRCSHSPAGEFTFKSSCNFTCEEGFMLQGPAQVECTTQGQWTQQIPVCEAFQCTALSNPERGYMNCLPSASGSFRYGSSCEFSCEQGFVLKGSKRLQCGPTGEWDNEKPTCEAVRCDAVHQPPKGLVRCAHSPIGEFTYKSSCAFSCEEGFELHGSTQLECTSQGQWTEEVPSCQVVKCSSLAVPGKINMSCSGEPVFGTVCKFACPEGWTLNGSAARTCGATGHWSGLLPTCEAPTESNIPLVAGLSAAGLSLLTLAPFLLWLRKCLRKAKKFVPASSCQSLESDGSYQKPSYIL

C=CCOC(=O)c1ccccc1C(=O)OCC=C
not listed: [19]
inactive: all other assays above

OC[C@@H](O)[C@@H](O)[C@H](O)[C@H](O)CO
not listed: [4] | CD40, CD40 (gene 958) | [16]
inactive: all other assays above

CC1(C)CC(N=C=O)CC(C)(CN=C=O)C1 (stereo unspecified)
not listed: [4] | CD40, CD40 (gene 958) | [16]
inactive: all other assays above

CC(=O)OC/C=C(\C)CCC=C(C)C
not listed: CD40, CD40 (gene 958) | [16]
inactive: all other assays above

O=C(OCCCCCOC(=O)c1ccccc1)c1ccccc1
not listed: [19]
inactive: all other assays above

Cc1cccc(Nc2cc(Cl)nc(SCC(=O)O)n2)c1C
not listed: [16] | [19]
inactive: all other assays above

CCOc1ccc2c(c1)C(C)=CC(C)(C)N2
active: [2] 16.4 µM
not listed: [4] | CD40, CD40 (gene 958)
inactive: all other assays above
